JMJD2A Tudor inh – JMJD2A Tudor domain (human) inhibition. AlphaScreen JMJD2A-Tudor / H3K4me3 peptide binding. Potency, µM (top dose mostly 114 µM), for the others: at the highest dose activity change, negative = inhibition, usual class: inhibitors. hit rate 4.4% among 390,000. O75164. AID 504339; note: potency is the fitted concentration of half-maximal effect; % is set by controls: 0 for no effect and ±100 for the full control effect; nearly all actives have a fitted effect of over 50% in size
HP1b chromo inh – blocks HP1-beta chromodomain binding to methylated histone tails; AlphaScreen HP1-beta / biotin-H3K9me3 peptide binding; AID 540317; Potency, µM (top dose mostly 114 µM), for inactives: at the highest dose activity change, negative = inhibition, actives largely listed as inhibitors; hit rate 0.56% among 390,000; note: potency is the fitted concentration of half-maximal effect; nearly all actives have a fitted effect of over 70% in size
Target sequence (P83916 whole entry, looked up): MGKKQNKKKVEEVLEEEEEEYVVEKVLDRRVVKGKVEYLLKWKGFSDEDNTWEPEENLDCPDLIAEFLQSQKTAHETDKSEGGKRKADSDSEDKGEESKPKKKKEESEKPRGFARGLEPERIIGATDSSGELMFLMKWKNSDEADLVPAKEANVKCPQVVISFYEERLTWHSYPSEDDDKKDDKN
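HP1-beta protein (50 nM final) preincubated 30 min at room temperature with biotinylated H3(1-18)K9me3 peptide (50 nM) in PBS pH 7.4, 0.01% Tween-20, then compound added for 30 min. AlphaScreen streptavidin donor/nickel chelate acceptor beads (10 ug/mL final), 30 min dark, luminescence read.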
CtBP-E1A blk – inhibitors of CtBP/E1A interaction; AlphaScreen GST-E1A/His-CtBP binding, 1536-well; stronger effect = lower value; activity change, % (test concentration not listed); hit rate 0.49% among 340,000; in the data active = activity change below about -65%; inconclusive = mostly about -30% to -63%; note: % is set by controls: 0 for no effect and ±100 for the full control effect
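AlphaScreen with 125 nM GST-E1A and 125 nM His-CtBP (5X stocks) in Tris pH 8.0, 300 mM NaCl, BSA, Tween 20, TCEP. Compounds preincubated 2 h at 37 deg C, then glutathione donor/nickel acceptor beads added for 1 h at 37 deg C in dark.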
G9a block – inhibitors of human histone lysine methyltransferase G9a. G9a H3K9 monomethylation, AlphaScreen, 2 h. Potency, µM (series often up to 102 µM), inactives show at the top dose activity, negative = inhibition, hits mostly inhibitors. hit rate 8.8% among 350,000. AID 504332; note: potency is the fitted concentration of half-maximal effect; % is set by controls: 0 for no effect and ±100 for the full control effect; nearly all actives have a fitted effect of over 75% in size
Target sequence (Q96KQ7 913-1193 limits assumed): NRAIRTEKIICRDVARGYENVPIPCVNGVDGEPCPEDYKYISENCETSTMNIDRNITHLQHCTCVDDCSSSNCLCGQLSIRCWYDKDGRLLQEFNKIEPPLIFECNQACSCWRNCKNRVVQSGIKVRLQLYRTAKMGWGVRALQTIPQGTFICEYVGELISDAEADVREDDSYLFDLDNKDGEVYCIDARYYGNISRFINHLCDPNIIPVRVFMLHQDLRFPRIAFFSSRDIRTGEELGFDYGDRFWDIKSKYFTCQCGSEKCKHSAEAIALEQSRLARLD
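Step 1: enzyme (final 20 nM) with compound, 15 min RT. Step 2: substrate peptide 500 nM and SAM 20 uM, 2 h RT. Step 3: anti-H3K9me1 antibody and AlphaScreen beads, 10 min, then plate read.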
Six1-Eya2 inh – blocks human Six1 binding to Eya2. hit rate 0.56% among 360,000. AID 651725. AlphaScreen GST-Six1/His-Eya2 binding, biochemical; stronger effect = lower value. activity change, % (test concentration not listed). Q15475+O00167; in the data active = activity change below about -65%; inconclusive = mostly about -30% to -63%; note: % is set by controls: 0 for no effect and ±100 for the full control effect
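Homogeneous AlphaScreen proximity assay pairing GST-Six1 with His-tagged Eya2 (added as 5X mix: 250 nM and 500 nM) in 50 mM Tris pH 8.0, 300 mM NaCl, 1 mM TCEP. Glutathione donor and nickel acceptor beads; 1 h, 37 °C, dark.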
BAZ2B inh – blocks human BAZ2B. Q9UIF8. AlphaScreen BAZ2B-H3K14Ac peptide displacement. Potency, µM (doses to about 114 µM), inactives show at the top dose activity change, negative = inhibition, most hits filed as inhibitors. hit rate 4.4% among 360,000; note: potency is the fitted concentration of half-maximal effect; % is set by controls: 0 for no effect and ±100 for the full control effect; nearly all actives have a fitted effect of over 60% in size
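Compounds, titrated to a top concentration of 110 uM, were incubated 30 min at room temperature with preformed BAZ2B/acetyl-K14 H3 peptide complex (50 nM each). Proximity signal was measured by AlphaScreen after 20 min with beads.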
* marks the source's active call; other numbers are inactive results; u = inconclusive; x = no result given; ! = not active in a repeat; [ ] = another dose, or the depositor's remark. An excerpt weighted towards active compounds, which were near 10% of everything screened. Unless noted, calls come from the whole dose curve; as a rule, active = well fitted inhibition curve with a large enough effect; inconclusive = small, poorly fitted or top-dose-only effect; inactive = no such curve, though single readings can be large or run the other way.

SMILES	JMJD2A Tudor inh	HP1b chromo inh	CtBP-E1A blk	G9a block	Six1-Eya2 inh	BAZ2B inh
Cc1nnc(N2CCN(C(=O)NC(C)C)CC2)c2nn(-c3ccccc3)c(C)c12	-10.3%	43.5%	x	2.2%[59 µM]	x	-12.8%
O=C(CN1C(=O)CCc2cc(S(=O)(=O)N3CCOCC3)ccc21)NCc1ccccc1	-12.9%	18.7%	x	26.0%[59 µM]	x	-6.4%
N#Cc1ccccc1CSc1nnc(-c2ccccc2)o1	6.3%	23.4%	x	17.1%[59 µM]	x	42.4%
COC(=O)c1ccc(Cn2c(C)cc(C)[n+]2C)o1	39.8µM*	20.7%	0.4	u	3.3	u
Clc1ccc(Cn2c(/C=C/c3ccco3)nc3ccccc32)cc1	-26.5%	u	12.7	3.16µM*	2.4	56.2µM*
Cc1cccc(-c2nc(SCc3cc(=O)c4c(C)cc(C)cc4[nH]3)n[nH]2)c1	-16.6%	18.7%[57 µM]	x	19.4%[59 µM]	x	-5.6%
COC(=O)c1ccc(-c2nc(O)c3cnccn23)cc1	-7.9%	25.5%	-2.5	u	-21.9	-10.2%
O=C(NCCc1ccc(Cl)cc1)c1ccc2c(c1)N(Cc1ccccc1)C(=O)CS2	-21.4%	17.0%	x	4.4%[59 µM]	x	2.4%
CCOc1ccc(C2/C(=C(\O)c3c(C)[nH]c(C(=O)OC)c3C)C(=O)C(=O)N2CCN(C)C)cc1 (stereo not drawn)	35.5µM*	3.9%	-5.0	44.7µM*	-8.9	-0.3%
CN(CCNC(=O)c1cn(C)c2ccc(S(=O)(=O)N3CCCC3)cc2c1=O)CCc1ccccc1	-7.9%	20.9%	8.4	2.24µM*	4.9	-3.8%
Cc1c(CNCc2ccc(Cl)cc2)c(C(=O)O)c(C)n1Cc1ccc(F)cc1	-22.5%	25.1%	x	1.1%[59 µM]	x	-12.1%
O=[N+]([O-])c1ccc(C2CN=C(Nc3ccccc3)S2)cc1 (stereo not drawn)	-29.7%	0.0%	1.6	44.7µM*	-6.6	u
COc1ccc(NC(=O)c2ccc(NC(=O)c3cccs3)cc2)cc1	-8.8%	-4.5%	-3.7	x	19.4	-0.1%
COc1cccc(NC(=O)Cn2c(=O)n(-c3ccccc3)c(=O)c3c2c2cc(OC)ccc2n3C)c1	-4.8%	33.3%	x	5.7%[59 µM]	x	-3.5%
CCN(Cc1ccccc1)S(=O)(=O)c1ccc(F)c(C(=O)Nc2ccc(C(C)C)cc2)c1	-9.5%	59.4%	x	4.4%[59 µM]	x	14.8%
Cc1nnc(C)c2c(C)n(-c3ccccc3N)c(C)c12	u	12.6%	-5.3	-44.2%	-16.8	-37.9%
Clc1cccc(OCCN2CCN(CCOc3cccc(Cl)c3)CC2)c1	u	-5.8%	-11.2	u	-18.3	u
Cc1ccc2c(c1)NC(=O)C(CC(=O)N(C)Cc1ccccc1)O2 (stereo not drawn)	-9.2%	42.3%	0.5	50.1µM*	-2.9	-1.9%
Cc1cccc(C)c1Nc1nnc(SC/C(O)=C(\C#N)c2nc3ccccc3[nH]2)s1	-26.2%	1.6%	23.3	14.1µM*	-1.8	-1.7%
Cc1ccc(NC(=O)Cn2nnc(C(=O)NCc3ccc4c(c3)OCO4)c2N)cc1Cl	-7.4%	11.6%	x	-4.5%[59 µM]	x	4.6%[57.1 µM]
CC(C)CC(=O)NC(=S)Nc1ccc(N2CCOCC2)c(Cl)c1	-6.3%	21.7%	-1.9	11.2µM*	-5.9	-33.5%
CCN(CC)S(=O)(=O)c1ccc(Oc2ccc(S(=O)(=O)N(CC)CC)cc2)cc1	-7.5%	24.3%	6.0	13.3%[59 µM]	7.9	3.0%
Cc1cc2oc3c(c(=O)c2cc1C)C(c1ccc(C(C)C)cc1)N(CCCN1CCOCC1)C3=O (stereo not drawn)	u	13.2%	-7.8	50.1µM*	-7.9	10.1%
CC(=C\c1ccco1)/C=C1/SC(=S)N(CC(=O)O)C1=O	-28.0%	-0.6%	-1.8	39.8µM*	-9.8	50.1µM*
COc1ccc(-n2c(SCC(=O)Nc3cccc(C(=O)O)c3)nnc2-c2ccco2)cc1	-3.5%	41.3%	18.5	-8.6%[59 µM]	2.9	1.0%
SMILES	JMJD2A Tudor inh	HP1b chromo inh	CtBP-E1A blk	G9a block	Six1-Eya2 inh	BAZ2B inh
COc1cc(/C=N/Nc2nc(-c3ccc(S(=O)(=O)N(C)C)cc3)cs2)ccc1O	-23.5%	0.6%	-1.9	14.1µM*	-5.8	-33.4%
COc1ccc(/C=N/Nc2nc(-c3cccc(S(=O)(=O)N4CCCC4)c3)cs2)cc1OC	-27.7%	18.3%	-1.3	12.6µM*	-24.8	-31.7%
CCCCn1nc(C(=O)Oc2ccc3c(C)cc(=O)oc3c2)c2ccccc2c1=O	-12.8%	44.7%	2.1	2.82µM*	2.4	-1.0%
CS(=O)(=O)NCCCNc1ccc(C(F)(F)F)cc1[N+](=O)[O-]	-14.0%	9.5%	1.8	-21.1%	10.4	-32.6%
O=C(CSc1nnc(C2CC2)n1Cc1ccccc1)c1cc2ccccc2o1	56.2µM*	13.9%	-8.3	44.7µM*	-9.6	-34.7%
COc1ccc(C2C(C(=O)c3ccccc3)N3c4ccccc4C=CC3C2[N+](=O)[O-])cc1 (stereo not drawn)	-22.8%	-4.6%	-19.0	35.5µM*	-16.6	u
CC1CCCC(NC(=O)COC(=O)c2ccc(N(C)C)cc2)C1C (stereo not drawn)	-9.5%	28.8%	3.5	-24.3%	-5.6	-6.5%
Cc1ccc(S(=O)(=O)N2[C@@H](c3ccccc3F)C(C(=O)O)=CC[C@H]2c2ccc(Cl)c(Cl)c2)cc1	-18.6%	26.6%	1.6	-28.1%[2.33 µM]	-3.7	70.8µM*
COc1ccc(NC(=O)c2cccnc2)c([N+](=O)[O-])c1	-11.4%	20.0%	-14.4	-8.3%[12.7 µM]	1.5	-6.3%
CC(N)=NCCCC[C@@H](N)C(=O)O	x	x	x	10µM*!	x	x
CCn1c2ccccc2c2cc(/C=N/n3c(-c4cc(C)[nH]n4)n[nH]c3=S)ccc21	u	-7.1%	-22.1	2.51µM*	-16.5	-34.4%
CCOc1ccccc1-c1c2cc(O)c(=O)cc-2oc2cc(O)c(O)cc12	1µM*	-90.5%	3.3	10µM*	u	7.08µM*
Cc1ccc(NC(=O)Cc2c[nH]c3ccccc23)cc1S(=O)(=O)N1CCCCCC1	-19.2%	27.6%	9.7	25.1µM*	-11.4	-38.8%
O=C1CC(Nc2ccc(N3CCOCC3)cc2)C(=O)N1Cc1ccccc1 (stereo not drawn)	u	-20.3%	-8.1	8.91µM*	-12.0	u

Screens deposited in PubChem BioAssay by National Center for Advancing Translational Sciences (NCATS).
